Each structure is given as a SMILES string. Values without a mark were called inactive.
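Also: conidia screened in RPMI 1640 medium under 5% CO2, growth read by spectrophotometer, medium with 0.5% DMSO serving as the untreated reference.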

The subject of this experiment is Scedosporium aurantiacum CBS 136046. In words: growth inhibition relative to DMSO control (OD600); higher = more antifungal activity, active = 80 or more; extreme values may be limits of the assay. Particulars: 5 µM; 72 h; 37 °C.
Consider `CN1c2ccc(Cl)cc2N(c2ccccc2)C(=O)c2cn(Cc3ccc(CN4CCOCC4)cc3)nc21`, for which the growth inhibition is 17.1%.
In the case of `CC(C)C(=O)N[C@H]1[C@H]([C@H](O)[C@H](O)CO)OC(C(=O)O)=C[C@@H]1N=[N+]=[N-]`, the growth inhibition was 9.45%.
As to `O=C(c1ccc(F)cc1)N1CCN2C(=O)c3ccccc3C12c1ccccc1` (stereo not drawn), the growth inhibition was 12.5%.
For the compound `CC(=O)N1CCN(c2ccc(OCC3COC(Cn4ccnc4)(c4ccc(Cl)cc4Cl)O3)cc2)CC1` (stereo not drawn), the growth inhibition is 83.2% (active).
The result for `CNCC(=O)OCc1cccnc1N(C)C(=O)OC(C)[n+]1cnn(C[C@](O)(c2cc(F)ccc2F)[C@@H](C)c2nc(-c3ccc(C#N)cc3)cs2)c1` (stereo partly drawn) reads 59.5%; that for `COC(=O)Nc1nc2cc([S+]([O-])c3ccccc3)ccc2[nH]1` (stereo not drawn), 0.624%.
As to `COc1cc(Cc2cnc(N)nc2N)c2c(c1OC)OC(C1CC1)C=C2` (stereo not drawn), the growth inhibition was 2.07%.
The result for `Cc1nc(Nc2ccc(F)cc2)nc(N2CCc3ccccc3C2C)c1C` (stereo not drawn) reads 25.2%.
As to `Nc1nc(C(F)(F)F)cc2c1[nH]c(=O)n2Cc1ccccc1`, the growth inhibition is 18.8%.
As to `CCCCN1C[C@H](O)[C@@H](O)[C@H](O)[C@H]1CO`, the growth inhibition is 3.51%.
On to `Nc1cc(-c2nc3ccccc3[nH]2)n[nH]c1=O`, for which the growth inhibition was 1.56%.
On to `COc1cc(Cc2cnc(N)nc2N)cc(OC)c1OC`, for which the growth inhibition was 0.169%.
The result for `NC[C@H]1O[C@H](O[C@H]2[C@H](O)[C@@H](O[C@H]3O[C@H](CO)[C@@H](O)[C@H](N)[C@H]3O)[C@H](N)C[C@@H]2N)[C@H](N)C[C@@H]1O` reads 15.5%.
With `O=[N+]([O-])/C(Br)=C/c1ccc(Br)o1`, the growth inhibition was 0.879%.
Take `O=C(O)c1ccccc1Sc1ncnc2sc3c(c12)CCC3`: the growth inhibition is 1.9%.
In the case of `Nc1nc(Nc2ccc3nc(-c4ccc(F)cc4)cc(N)c3c2)cc(-c2ccccc2)n1`, the growth inhibition is 17.1%.
In the case of `COc1cc(C)c2c(Oc3cccc(C(F)(F)F)c3)c(OC)cc(NC(C)CCCN)c2n1` (stereo not drawn), the growth inhibition was 33.4%.
In the case of `CC(=O)N[C@H](C)C(=O)N[C@H](Cc1ccccc1)C(=O)O`, the growth inhibition was 10.8%.
As to `O=C(O)COc1cccc2c1CC[C@](O)(COC(=O)N(c1ccccc1)c1ccccc1)C2`, the growth inhibition is 0.943%.
In the case of `COC(=O)Nc1nc2cc(Sc3ccccc3)ccc2[nH]1`, the growth inhibition was 0.273%.
The result for `CC(C)Nc1ncnc2c1cnn2-c1ccc(Cl)cc1` reads 10.7%.
For the compound `C[C@H]1COc2c(N3CCN(C)CC3)c(F)cc3c(=O)c(C(=O)O)cn1c23`, the growth inhibition was 6.31%.
Turning to `COc1cc(NCc2ccc3nc(N)nc(N)c3c2C)cc(OC)c1OC`, the growth inhibition was 0.273%.
For `NC(=O)c1ccccc1NC(=O)c1ccc(C(=O)Nc2ccccc2C(N)=O)cc1`, the growth inhibition was 11.5%.
For `CC(C)n1cnc2c(NCc3ccccc3)nc(NCc3ccccc3)nc21`, the growth inhibition is 39.6%.
`C=CCN(C(=O)OCc1ccc([N+](=O)[O-])cc1)C1CCN(CC[C@](C)(CN(C)S(=O)(=O)c2ccccc2)c2ccccc2)CC1`: the growth inhibition is 34.9%.
The result for `Cc1ncc([N+](=O)[O-])n1CC(O)CN1CCOCC1` (stereo not drawn) reads 31%.
With `NCc1ccc(S(N)(=O)=O)cc1`, the growth inhibition is 9.4%.
As to `O=C(CCCC(F)(F)F)N1CCC(c2nc(-c3nccs3)no2)CC1`, the growth inhibition is 4.66%.
The result for `O=C(NC(=O)N1CCCc2ccccc21)c1ccc(Cl)cc1Cl` reads 3.05%; that for `CC[N+]1(C/C2=C/CCCCCC2)CCC(NC(=O)C2c3cc(Cl)ccc3Oc3ccc(Cl)cc32)CC1` (stereo not drawn), 9.71%.
The result for `Nc1nc(O)c2ncn([C@@H]3O[C@H](CO)[C@@H](O)[C@H]3F)c2n1` reads 17.4%; that for `CC(=N)N1CC[C@H](SC2=C(C(=O)O)N3C(=O)[C@@H]([C@@H](C)O)[C@H]3C2)C1`, 5.55%; that for `COc1c(NC(=O)[C@H]2CC[C@@H](COc3ccc([N+](=O)[O-])cc3)CC2)c(F)cc2c(=O)c(C(=O)O)cn(C3CC3)c12`, 15.5%.
Consider `N[C@@H]1CN(c2c(F)cc3c(=O)c(C(=O)O)cn([C@@H]4C[C@@H]4F)c3c2Cl)CC12CC2`, for which the growth inhibition is 7.35%.
As to `COc1ccc(SCC(=O)N2c3ccccc3Sc3ccccc32)cc1`, the growth inhibition is 19.3%.
Regarding `CC(Cc1ccccc1)C(=O)Nc1ccc(Cl)cc1C(=O)O` (stereo not drawn), the growth inhibition was 0%.
`Cc1cc(C)n2nc(C(=O)NS(=O)(=O)c3c(C)cccc3OC(F)(F)F)nc2n1`: the growth inhibition was 0%.

For the origin of these results see the supplement of paper PMC9897528.
